From publication PMC5540273 (PLoS ONE, 2017)

Legend:
Conditions in all cases: concentration: 1 μM, replicates: in singlicate; n = 1
AAK1 = tested on: AAK1
ABL1-nonphosphorylated = tested on: ABL1-nonphosphorylated
ABL1-phosphorylated = tested on: ABL1-phosphorylated
ABL2 = tested on: ABL2
ACVR1B = tested on: ACVR1B
ACVR1 = tested on: ACVR1
ACVR2A = tested on: ACVR2A
ACVR2B = tested on: ACVR2B
ACVRL1 = tested on: ACVRL1
ADCK3 = tested on: T1, ADCK3
T1 construct: gene CABC1

ADCK4 = tested on: ADCK4
AKT1 = tested on: AKT1
AKT2 = tested on: AKT2
AKT3 = tested on: AKT3
ALK = tested on: ALK
AMPK-alpha1 = tested on: T2, AMPK-alpha1
T2 construct: gene PRKAA1

AMPK-alpha2 = tested on: T3, AMPK-alpha2
T3 construct: gene PRKAA2

ANKK1 = tested on: ANKK1
ARK5 = tested on: T4, ARK5
T4 construct: gene NUAK1

ASK1 = tested on: T5, ASK1
T5 construct: gene MAP3K5
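Also: KINOMEscan kinase panel screen.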

SMILES | %Inh (AAK1) [%] | %Inh (ABL1-nonphosphorylated) [%] | %Inh (ABL1-phosphorylated) [%] | %Inh (ABL2) [%] | %Inh (ACVR1B) [%] | %Inh (ACVR1) [%] | %Inh (ACVR2A) [%] | %Inh (ACVR2B) [%] | %Inh (ACVRL1) [%] | %Inh (ADCK3) [%] | %Inh (ADCK4) [%] | %Inh (AKT1) [%] | %Inh (AKT2) [%] | %Inh (AKT3) [%] | %Inh (ALK) [%] | %Inh (AMPK-alpha1) [%] | %Inh (AMPK-alpha2) [%] | %Inh (ANKK1) [%] | %Inh (ARK5) [%] | %Inh (ASK1) [%]
COc1ccc(C2=C(Nc3cccc(O)c3)C(=O)NC2=O)cc1 [SB-390766] | 20 | 0 | 0 | 13 | 0 | 0 | 0 | 0 | 0 | 0 | 9 | 0 | 12 | 0 | 73 | 100 | 10 | 32 | 0 | 35
Cc1ccc(NC(=O)c2ccnc(N3CCCCC3)c2)cc1-c1ccc(C(=O)NCC2CC2)cc1 [GW775610] | 0 | 55 | 0 | 54 | 0 | 0 | 0 | 0 | 0 | 0 | 0 | 0 | 0 | 0 | 10 | 19 | 0 | 0 | 2 | 0
CN1CCN(Cc2ccc(NC(=O)Nc3ccc(N(C)c4ccnc(Nc5ccc(CS(C)(=O)=O)cc5)n4)cc3)cc2)CC1.Cl [GW827654] | 62 | 100 | 94.2 | 81 | 0 | 58 | 0 | 38 | 57 | 0 | 34 | 0 | 0 | 0 | 47 | 34 | 34 | 80 | 8 | 0
NCCC(NC(=O)c1cc(Br)c(-c2ccnc3[nH]ccc23)s1)c1ccccc1.O=C(O)C(F)(F)F.O=C(O)C(F)(F)F (stereo not drawn) [GSK1307810] | 66 | 0 | 0 | 8 | 43 | 15 | 0 | 0 | 0 | 52 | 60 | 91.6 | 52 | 87 | 50 | 52 | 34 | 0 | 18 | 15
Cc1ccccc1CC(=O)N1CCc2cc(-c3cn(C)c4ncnc(N)c34)ccc21 [GSK2603346] | 3 | 50 | 25 | 29 | 0 | 0 | 0 | 65 | 11 | 3 | 3 | 0 | 4 | 0 | 20 | 18 | 23 | 0 | 42 | 30
CN(c1ccc2c(c1)nc(NCc1ccccc1)n2C)c1ccnc(Nc2ccc(CS(C)(=O)=O)cc2)n1.Cl [GW811603] | 16 | 98.9 | 66 | 54 | 0 | 0 | 0 | 0 | 0 | 0 | 7 | 0 | 0 | 1 | 49 | 2 | 0 | 0 | 0 | 9
O=C1NC(=O)C(c2ccccc2Cl)=C1Nc1cccc(Cl)c1 [SB-342409] | 7 | 0 | 9 | 16 | 0 | 12 | 0 | 0 | 70 | 20 | 0 | 0 | 100 | 0 | 41 | 0 | 11 | 0 | 14 | 8
Cc1ccc(-c2ccc3occ(-c4ccc(S(C)=O)cc4)c3c2)nn1 (stereo not drawn) | 15 | 35 | 29 | 0 | 7 | 0 | 0 | 0 | 20 | 0 | 0 | 2 | 12 | 9 | 0 | 0 | 1 | 0 | 16 | 0
COc1cccc(C2=C(Nc3cccc(O)c3)C(=O)NC2=O)c1 [SB-390771] | 38 | 0 | 4 | 10 | 0 | 18 | 0 | 6 | 0 | 5 | 32 | 0 | 7 | 0 | 4 | 16 | 3 | 0 | 12 | 7
